# Measurements as given in the supplement of paper PMC4022240.
# ± gives the standard deviation.
# B1: H3 1-13 A R T Kme3 Q T A R Kac S T G G (peptide)
# chain: ARTKQTARKSTGG
# B2: H3 1-13 A R T Kme Q T A R Kme2 S T G G (peptide)
# chain: ARTKQTARKSTGG
# B3: H3 1-13 A R T Kme3 Q Tph A R K S T G G (peptide)
# chain: ARTKQTARKSTGG
# B4: H3 1-13 A R T Kme2 Q T A R Kac S T G G (peptide)
# chain: ARTKQTARKSTGG
# B5: H3 1-13 A R T K Q T A R Kac S T G G (peptide)
# chain: ARTKQTARKSTGG
# B6: H3 1-13 A R T Kme3 Q T A R Kme3 S T G G (peptide)
# chain: ARTKQTARKSTGG
# B7: H3 1-13 A R T K Q T A R Kme2 S T G G (peptide)
# chain: ARTKQTARKSTGG
# B8: H3 1-13 A R T K Q T A R Kme Sph T G G (peptide)
# chain: ARTKQTARKSTGG
# B9: H3 1-13 A R T Kme2 Q Tph A R K S T G G (peptide)
# chain: ARTKQTARKSTGG
# B10: H3 1-13 A R T K Q T A R Kac Sph T G G (peptide)
# chain: ARTKQTARKSTGG
# What was measured:
# Assay in all cases: peptide microarray binding signal (635 nm), min-max normalized on array (fraction of array maximum); higher = stronger binding
# Conditions in all cases: peptide region: H3 1-13
# [1] = biological target: T1, HaloTag-ATRX ADD domain (163-292)
# T1 chain: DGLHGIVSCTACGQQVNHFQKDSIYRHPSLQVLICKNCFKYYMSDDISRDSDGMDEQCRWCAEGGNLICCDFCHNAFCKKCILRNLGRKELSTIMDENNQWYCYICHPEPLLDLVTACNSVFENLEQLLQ
# Procedure: (§1)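 Histone 13-mer peptides were synthesized as cellulose conjugates with a C-terminal 20-atom PEG linker and printed in triplicate on nitrocellulose. The sequence given is the unmodified backbone; PTMs (Kme1/2/3, Kac, Sph/Tph, Rme/Rme2a/Rme2s, Rcit) are listed in the label and the 'peptide modifications' condition. Slides were probed at 4 °C for 1 h with biotin-labelled (HQ)5-HaloTag reader fusions (ATRX-ADD, ING2-PHD) then streptavidin-Alexa647, or with rabbit histone antibodies then anti-rabbit Alexa647. The mean 635 nm signal of the triplicate spots was scaled 0-1 between the lowest and highest values on each array.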
# [2] = biological target: HaloTag-ING2 PHD (mouse Ing2 200-280)
# Procedure: as §1
# [3] = biological target: anti-H3K4me3 antibody ab8580
# Procedure: as §1
# [4] = biological target: anti-H3K9me3 antibody ab8898
# Procedure: as §1
# [5] = peptide modifications: H3K4me3 H3K9ac, binder concentration: 1:2,000 dilution
# [6] = peptide modifications: H3K4me3 H3K9ac, binder concentration: 1:10,000 dilution
# [7] = peptide modifications: H3K4me1 H3K9me2, binder concentration: 1:2,000 dilution
# [8] = peptide modifications: H3K4me1 H3K9me2, binder concentration: 1:10,000 dilution
# [9] = peptide modifications: H3K4me3 H3T6ph, binder concentration: 1:2,000 dilution
# [10] = peptide modifications: H3K4me3 H3T6ph, binder concentration: 1:10,000 dilution
# [11] = peptide modifications: H3K4me2 H3K9ac, binder concentration: 1:2,000 dilution
# [12] = peptide modifications: H3K4me2 H3K9ac, binder concentration: 1:10,000 dilution
# [13] = peptide modifications: H3K9ac, binder concentration: 1:2,000 dilution
# [14] = peptide modifications: H3K9ac, binder concentration: 1:10,000 dilution
# [15] = peptide modifications: H3K4me3 H3K9me3, binder concentration: 1:2,000 dilution
# [16] = peptide modifications: H3K4me3 H3K9me3, binder concentration: 1:10,000 dilution
# [17] = peptide modifications: H3K9me2, binder concentration: 1:2,000 dilution
# [18] = peptide modifications: H3K9me2, binder concentration: 1:10,000 dilution
# [19] = peptide modifications: H3K9me1 H3S10ph, binder concentration: 1:2,000 dilution
# [20] = peptide modifications: H3K9me1 H3S10ph, binder concentration: 1:10,000 dilution
# [21] = peptide modifications: H3K4me2 H3T6ph, binder concentration: 1:2,000 dilution
# [22] = peptide modifications: H3K4me2 H3T6ph, binder concentration: 1:10,000 dilution
# [23] = peptide modifications: H3K9ac H3S10ph, binder concentration: 1:2,000 dilution
binder,measurement,setting,value
B1,peptide microarray binding signal,"[1]; peptide modifications: H3K4me3 H3K9ac, binder concentration: 50 nM",0.00768 ± 0.00092
same,peptide microarray binding signal,"[1]; peptide modifications: H3K4me3 H3K9ac, binder concentration: 500 nM",0.00948 ± 0.00033
same,peptide microarray binding signal,"[2]; peptide modifications: H3K4me3 H3K9ac, binder concentration: 10 nM",0.216 ± 0.039
same,peptide microarray binding signal,"[2]; peptide modifications: H3K4me3 H3K9ac, binder concentration: 100 nM",0.199 ± 0.014
same,peptide microarray binding signal,[3]; [5],0.289 ± 0.062
same,peptide microarray binding signal,[3]; [6],0.621 ± 0.31
same,peptide microarray binding signal,[4]; [5],0.0528 ± 0.047
same,peptide microarray binding signal,[4]; [6],0.0162 ± 0.0043
B2,peptide microarray binding signal,"[1]; peptide modifications: H3K4me1 H3K9me2, binder concentration: 500 nM",0.0151 ± 0.00042
same,peptide microarray binding signal,"[2]; peptide modifications: H3K4me1 H3K9me2, binder concentration: 10 nM",0.155 ± 0.014
same,peptide microarray binding signal,"[2]; peptide modifications: H3K4me1 H3K9me2, binder concentration: 100 nM",0.182 ± 0.062
same,peptide microarray binding signal,[3]; [7],0.0488 ± 0.0073
same,peptide microarray binding signal,[3]; [8],0.0289 ± 0.0056
same,peptide microarray binding signal,[4]; [7],0.00408 ± 0.00035
same,peptide microarray binding signal,[4]; [8],0.00409 ± 0.00034
B3,peptide microarray binding signal,"[1]; peptide modifications: H3K4me3 H3T6ph, binder concentration: 50 nM",0.00724 ± 0.0003
same,peptide microarray binding signal,"[1]; peptide modifications: H3K4me3 H3T6ph, binder concentration: 500 nM",0.0154 ± 0.0024
same,peptide microarray binding signal,"[2]; peptide modifications: H3K4me3 H3T6ph, binder concentration: 10 nM",0.169 ± 0.048
same,peptide microarray binding signal,"[2]; peptide modifications: H3K4me3 H3T6ph, binder concentration: 100 nM",0.484 ± 0.12
same,peptide microarray binding signal,[3]; [9],0.323 ± 0.064
same,peptide microarray binding signal,[3]; [10],0.404 ± 0.061
same,peptide microarray binding signal,[4]; [9],0.0262 ± 0.0036
same,peptide microarray binding signal,[4]; [10],0.00865 ± 0.0019
B4,peptide microarray binding signal,"[1]; peptide modifications: H3K4me2 H3K9ac, binder concentration: 50 nM",0.0115 ± 0.00036
same,peptide microarray binding signal,"[1]; peptide modifications: H3K4me2 H3K9ac, binder concentration: 500 nM",0.0237 ± 0.0019
same,peptide microarray binding signal,"[2]; peptide modifications: H3K4me2 H3K9ac, binder concentration: 10 nM",0.954 ± 0.21
same,peptide microarray binding signal,"[2]; peptide modifications: H3K4me2 H3K9ac, binder concentration: 100 nM",0.716 ± 0.27
same,peptide microarray binding signal,[3]; [11],0.298 ± 0.09
same,peptide microarray binding signal,[3]; [12],0.293 ± 0.1
same,peptide microarray binding signal,[4]; [11],0.00778 ± 0.00063
same,peptide microarray binding signal,[4]; [12],0.00824 ± 0.00044
B5,peptide microarray binding signal,"[1]; peptide modifications: H3K9ac, binder concentration: 50 nM",0.0143 ± 0.00037
same,peptide microarray binding signal,"[1]; peptide modifications: H3K9ac, binder concentration: 500 nM",0.0461 ± 0.0053
same,peptide microarray binding signal,"[2]; peptide modifications: H3K9ac, binder concentration: 10 nM",0.0431 ± 0.012
same,peptide microarray binding signal,"[2]; peptide modifications: H3K9ac, binder concentration: 100 nM",0.0776 ± 0.0087
same,peptide microarray binding signal,[3]; [13],0.00276 ± 0.00088
same,peptide microarray binding signal,[3]; [14],0.00171 ± 7.1e-05
same,peptide microarray binding signal,[4]; [13],0.00554 ± 0.00013
same,peptide microarray binding signal,[4]; [14],0.00185 ± 0.00011
B6,peptide microarray binding signal,"[1]; peptide modifications: H3K4me3 H3K9me3, binder concentration: 50 nM",0.0752 ± 0.0036
same,peptide microarray binding signal,"[1]; peptide modifications: H3K4me3 H3K9me3, binder concentration: 500 nM",0.159 ± 0.022
same,peptide microarray binding signal,"[2]; peptide modifications: H3K4me3 H3K9me3, binder concentration: 10 nM",0.582 ± 0.018
same,peptide microarray binding signal,"[2]; peptide modifications: H3K4me3 H3K9me3, binder concentration: 100 nM",0.742 ± 0.14
same,peptide microarray binding signal,[3]; [15],1 ± 0.19
same,peptide microarray binding signal,[3]; [16],1 ± 0.19
same,peptide microarray binding signal,[4]; [15],0.46 ± 0.11
same,peptide microarray binding signal,[4]; [16],0.321 ± 0.037
B7,peptide microarray binding signal,"[1]; peptide modifications: H3K9me2, binder concentration: 50 nM",0.0139 ± 0.0015
same,peptide microarray binding signal,"[1]; peptide modifications: H3K9me2, binder concentration: 500 nM",0.0282 ± 0.0022
same,peptide microarray binding signal,"[2]; peptide modifications: H3K9me2, binder concentration: 10 nM",0.00668 ± 0.00014
same,peptide microarray binding signal,"[2]; peptide modifications: H3K9me2, binder concentration: 100 nM",0.00935 ± 0.00046
same,peptide microarray binding signal,[3]; [17],0.00104 ± 0.0001
same,peptide microarray binding signal,[3]; [18],0.000571 ± 1.1e-05
same,peptide microarray binding signal,[4]; [17],0.00128 ± 6.2e-05
same,peptide microarray binding signal,[4]; [18],0.000923 ± 9.6e-06
B8,peptide microarray binding signal,"[1]; peptide modifications: H3K9me1 H3S10ph, binder concentration: 50 nM",0.01 ± 0.00047
same,peptide microarray binding signal,"[1]; peptide modifications: H3K9me1 H3S10ph, binder concentration: 500 nM",0.0275 ± 0.00045
same,peptide microarray binding signal,"[2]; peptide modifications: H3K9me1 H3S10ph, binder concentration: 10 nM",0.00961 ± 0.00044
same,peptide microarray binding signal,"[2]; peptide modifications: H3K9me1 H3S10ph, binder concentration: 100 nM",0.02 ± 0.0008
same,peptide microarray binding signal,[3]; [19],0.000831 ± 3.9e-05
same,peptide microarray binding signal,[3]; [20],0.000171 ± 5.1e-06
same,peptide microarray binding signal,[4]; [19],0.00233 ± 0.00015
same,peptide microarray binding signal,[4]; [20],0.00138 ± 2.7e-05
B9,peptide microarray binding signal,"[1]; peptide modifications: H3K4me2 H3T6ph, binder concentration: 50 nM",0.00636 ± 7.4e-05
same,peptide microarray binding signal,"[1]; peptide modifications: H3K4me2 H3T6ph, binder concentration: 500 nM",0.0142 ± 0.0017
same,peptide microarray binding signal,"[2]; peptide modifications: H3K4me2 H3T6ph, binder concentration: 10 nM",0.139 ± 0.025
same,peptide microarray binding signal,"[2]; peptide modifications: H3K4me2 H3T6ph, binder concentration: 100 nM",0.385 ± 0.012
same,peptide microarray binding signal,[3]; [21],0.0372 ± 0.011
same,peptide microarray binding signal,[3]; [22],0.0131 ± 0.0018
same,peptide microarray binding signal,[4]; [21],0.00426 ± 0.0013
same,peptide microarray binding signal,[4]; [22],0.00271 ± 0.00042
B10,peptide microarray binding signal,"[1]; peptide modifications: H3K9ac H3S10ph, binder concentration: 500 nM",0.0136 ± 0.00075
same,peptide microarray binding signal,"[2]; peptide modifications: H3K9ac H3S10ph, binder concentration: 100 nM",0.0173 ± 0.0011
same,peptide microarray binding signal,[3]; [23],0.000925 ± 2.1e-05
same,peptide microarray binding signal,[4]; [23],0.00113 ± 0.00013
